Screens deposited in PubChem BioAssay by National Center for Advancing Translational Sciences (NCATS).
Only some compounds are listed: those with a hit (about 3.2% of all), similar ones and a draw of the others.
RGS12 GoLoco inh: qHTS Assay for Inhibitors of RGS12 GoLoco Motif Activity (Red Fluorophore); 0.44% of 230,000 active; Guanine nucleotide-binding protein G(i) subunit alpha-1 (Homo sapiens), P63096; Potency, µM (series often up to 61.6 µM), for the others: at the highest dose activity, negative = inhibition, most hits filed as inhibitors; Gai1:RGS12 GoLoco peptide FP, rhodamine, 10 min; active means well fitted inhibition curve with a large enough effect, not every such curve was filed as active; inactive means no such curve, though single readings can be large or run the other way; further: nearly all actives have a fitted effect of over 30% in size
Target sequence (P63096 whole entry, looked up): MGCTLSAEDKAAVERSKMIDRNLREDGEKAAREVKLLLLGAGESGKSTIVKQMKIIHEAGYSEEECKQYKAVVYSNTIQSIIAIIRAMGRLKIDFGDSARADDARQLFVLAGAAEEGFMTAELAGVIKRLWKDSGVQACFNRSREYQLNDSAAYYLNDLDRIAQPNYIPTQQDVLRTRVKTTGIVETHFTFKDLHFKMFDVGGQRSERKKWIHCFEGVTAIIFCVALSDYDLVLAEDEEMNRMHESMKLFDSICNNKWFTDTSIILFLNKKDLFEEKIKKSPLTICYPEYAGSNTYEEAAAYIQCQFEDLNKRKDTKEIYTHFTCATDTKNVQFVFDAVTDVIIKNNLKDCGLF
TRb-SRC2 inh: qHTS for Inhibitors of the Interaction of Thyroid Hormone Receptor and Steroid Receptor Coregulator 2; TRbeta-SRC2 peptide binding, fluorescence polarization; receptor liganded with 1 µM T3; Potency, µM (titrated, usually from 106 µM), for inactives: at the top dose activity change, negative = inhibition, actives largely listed as inhibitors; 0.065% of 280,000 active; Thyroid hormone receptor beta (Homo sapiens), P10828;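 further: plate controls were bound peptide for no effect and peptide without receptor for full effect; nearly all actives have a fitted effect of over 50% in size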
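Assay buffer: 20 mM Tris-HCl, 100 mM NaCl, 10% glycerol, 1 mM EDTA, 0.01% NP-40, 1 mM DTT, 1 uM T3, 5% DMSO; TRb LBD 0.6 uM, Texas Red SRC2 20 nM; FP after 5 hr.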
Tau fluor counter: Counterscreen qHTS for Inhibitors of Tau Fibril Formation, Fluorescence Polarization; Potency, µM (highest dose often 57.7 µM), for the others: top-dose activity change, negative = decrease; tau K18 P301L Alexa594 fluorescence, heparin fibrillization; 0.93% of 280,000 active; further: nearly all actives have a fitted effect of over 55% in size
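Human K18 P301L tau (15 uM unlabeled plus 0.24 uM Alexa 594-labeled, final) in 100 mM sodium acetate pH 7 was mixed with compound and 20 uM heparin and incubated 6 hr at 37 C.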
Tau fibril ThT: qHTS for Inhibitors of Tau Fibril Formation, Thioflavin T Binding; Microtubule-associated protein tau (Homo sapiens), P10636; recombinant tau K18 P301L, heparin-induced fibrillization, ThT fluorescence; Potency, µM (top dose mostly 57.4 µM), without a hit: top-dose activity, negative = inhibition, hits mostly inhibitors; 2.1% of 270,000 active; AID 1460, 2008; further: nearly all actives have a fitted effect of over 55% in size
Target sequence (P10636 561-689 P618L limits assumed): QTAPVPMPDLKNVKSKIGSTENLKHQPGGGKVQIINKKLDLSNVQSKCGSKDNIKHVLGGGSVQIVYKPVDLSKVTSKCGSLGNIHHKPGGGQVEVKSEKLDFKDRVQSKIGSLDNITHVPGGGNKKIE
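Tau K18 P301L fragment (15 uM unlabeled plus 0.24 uM Alexa 594-labeled) in 100 mM sodium acetate pH 7 with compound, fibrillization induced by 20 uM heparin for 6 hr at 37 C. Thioflavin T (30 uM) added, fluorescence read after 1 hr (ex 450, em 510 nm).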
TR SRC2 fluor cs: Total Fluorescence Counterscreen for Inhibitors of the Interaction of Thyroid Hormone Receptor and Steroid Receptor Coregulator 2 | AID 1479, 2009 | 0.29% of 280,000 active | TRb/SRC2 Texas Red total fluorescence interference | Potency, µM (titrated, usually from 106 µM), inactives show at the highest dose fluorescence change, negative = quenching; active means well fitted curve in either direction with a large enough effect; inconclusive means small, poorly fitted or top-dose-only effect
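Human TRβ ligand-binding domain (0.6 uM) and Texas Red SRC2 peptide (20 nM) in Tris buffer with 1 uM T3 and 5% DMSO were incubated with pinned compound for 5 hr at ambient temperature. Total fluorescence was computed as S + 2P (555/632 nm).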
Tau fibril FP: qHTS for Inhibitors of Tau Fibril Formation, Fluorescence Polarization | Microtubule-associated protein tau (Homo sapiens), P10636 | K18 P301L tau heparin fibrillization, Alexa594 FP, 6 h | Potency, µM (doses to about 57.7 µM), for the others: at the highest dose activity, negative = inhibition, actives largely listed as inhibitors | 0.39% of 280,000 active | AID 1468, 2008; further: nearly all actives have a fitted effect of over 55% in size
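Heparin (20 uM) drove fibril formation of recombinant tau K18 P301L, 15 uM unlabeled with 0.24 uM Alexa 594 label, for 6 hr at 37 C in 100 mM sodium acetate pH 7. Fluorescence polarization (555/632 nm) read 1 hr after 30 uM ThT.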
* marks the source's active call; other numbers are inactive results; ? = inconclusive; . = not tested or not shown; ! = not active in a repeat; [ ] = remark or other dose. Unless noted, the call rests on the fitted dose curve; in most records, active means well fitted curve in the direction sought with a large enough effect; inconclusive means small, poorly fitted or top-dose-only effect, or another doubt; inactive means no such curve, though single readings can be large; an effect the other way counts as inactive or inconclusive. Unless noted, on the % scale 0 is the no-effect control and ±100 the full control effect; potency means the concentration at half of the fitted maximal effect.

SMILES | RGS12 GoLoco inh | TRb-SRC2 inh | Tau fluor counter | Tau fibril ThT | TR SRC2 fluor cs | Tau fibril FP
CC(C)COc1ccc(/C=C2/Sc3ccccc3C2=O)cc1 | 64% | 4% | -5% | 4.5µM* | 0% | 12%
CCOc1ccc(NC(=O)CCCc2nnc3n(C)c(=O)c4sccc4n23)cc1 | . | -7% | -8% | -6% | -2% | -3%
COc1ccc(Br)cc1CNC(=O)CCCn1c(=O)c2cccn2c2cccnc21 | . | 5% | -2% | -6% | 0% | 10%
C[C@@H]1C[C@](C)(C(=O)c2ccc3ccccc3c2)C=C1c1ccc2ccccc2c1 | -5% | 12% | -15% | ? | 0% | -3%
CCOc1ccc(NS(=O)(=O)c2ccc3[nH]cc(C(=O)NC4CCCC4)c(=O)c3c2)cc1 | . | -5% | ? | -1% | 0% | 25µM*
COc1ccc(C)cc1NC(=O)N1CCN(c2nnc(C)c3c(C)n(-c4ccccc4)nc23)CC1 | . | -4% | 3% | 0% | -1% | -6%
CCCCN(CCCNC(=O)c1cc(Nc2ccc(OC)c(OC)c2)nc2ccccc12)c1ccccc1 | . | 9% | 7.1µM*[quencher] | -16% | 0% | 12%
COn1c2c(c3c4nonc4ccc31)CCCC2 | -1% | ? | ? | 14µM* | -3% | ?
Cc1cnc(CNc2ccnc(-c3cccnc3)n2)cn1 | 7% | . | . | . | . | .
O=C1C(=Cc2ccc(Br)o2)C(=O)c2ccccc21 | -10% | -13% | ? | 6.3µM* | -26% | ?
CN(C)C[C@@H](O)c1ccc(Cl)c2ccccc12 | 6%[14.2 µM] | . | . | . | . | .
O=C1C(Cl)=C(N2CCCCC2)C(=O)N1c1ccccc1Cl | -2% | -7% | ? | 14µM* | -2% | 20µM*
CCCCN(CCCNC(=O)c1cc(Nc2ccc(OC)cc2)nc2ccccc12)Cc1ccccc1 | . | -10% | 4µM*[quencher] | -15% | 0% | 5%
N#C/C(=N\Nc1cccc(C(F)(F)F)c1)C(=O)c1ccsc1 | 11% | 6% | ? | 14µM* | -17% | 15%
Cc1ccc(/C=C2\C(=O)Nc3ccccc32)o1 | -18% | -13%[53 µM] | 1% | 5% | 0.11µM*[quencher] | -3%
CC(C)C1O[C@H](/C=C\c2ccccc2)OCC1(C)C (stereo partly drawn) | 0%[14.2 µM] | . | . | . | . | .
CCCCCCCCCCCC(=O)c1c(O)cccc1O | 24% | -1% | 13µM*[quencher] | ? | -1% | ?
CCC(=O)N/N=C/c1ccc(-c2ccc([N+](=O)[O-])cc2)o1 | 13% | -3% | -28% | 7.9µM* | -9% | 2%
O=C(Nc1ccc(Cl)cc1)Nc1ccc(Cl)c(Cl)c1 | 6% | -1%[201 µM] | . | . | 0%[201 µM] | .
Cc1ccnc(SCC(=O)c2cccc([N+](=O)[O-])c2)n1 | 3% | 4% | -13% | -10% | -3% | -3%
COc1cccc2c(=S)c(CCC(C)=O)c(C)[nH]c12 | -23% | -17%[53 µM] | 3% | 8% | 2.8µM*[quencher] | 3%
O=C(COc1ccc(/C=N/NS(=O)(=O)c2ccccc2)cc1)Nc1cccc(Cl)c1 | . | 0% | 16µM*[quencher] | ? | -5% | 8%
Cc1cc(C)cc(Nc2nc3ccccc3n3cnnc23)c1 | . | 1% | -30% | -17% | -3% | 4%
CCOc1ccc(CCNC(=O)C2CCN(c3ncnc4c3nc3n4CCCCC3)CC2)cc1 | . | -9% | 0% | -7% | 22µM*[quencher] | -1%
CO[C@H]1COC(=O)[C@@H](Cc2ccccc2)NC(=O)[C@@H](C)COC(=O)CCC[C@@H]1C | . | 7%[11.2 µM] | -15%[11.6 µM] | -13%[11.5 µM] | 2%[11.2 µM] | -1%[11.6 µM]
SMILES | RGS12 GoLoco inh | TRb-SRC2 inh | Tau fluor counter | Tau fibril ThT | TR SRC2 fluor cs | Tau fibril FP
CC(=O)Nc1ccc(N=Nc2cc(C)ccc2O)cc1 | . | 28%[201 µM] | . | . | ? | .
Cc1ccc(C)c(S(=O)(=O)c2nnn3c2nc(Nc2ccc(C)c(C)c2)c2ccccc23)c1 | . | -1% | -6% | 2% | -16% | -5%
COCCN=C1NN=C(c2ccc(NC(C)=O)cc2)CS1 | -10% | 0% | -27% | 28µM* | 2% | ?
CCOC(=O)C(Cc1c[nH]c2ccccc12)NC(=O)COc1ccc(Cl)c(C)c1 (stereo not drawn) | . | 3% | ? | -6% | -8% | 17%
Oc1ccc(N=C/C=C/c2ccc(Br)cc2)cc1-c1nc2ccccc2s1 | 82% | 2% | ? | 11µM* | -12% | -23%
CCCc1ccc(O)c(N=Cc2cc(Br)cc(OCC)c2O)c1 | 168% | -3% | -23% | 14µM* | 0% | -11%
Cc1cc(O)c(C(C)C)cc1N=C1CSC(=O)N1 | 0% | -23% | ? | ? | -3% | -8%
COc1ccc(OC)c(Nc2nc(-c3sc(NC(=O)CC(C)C)nc3C)cs2)c1 | 4% | 7% | 13µM*[quencher] | ? | -4% | -5%
Nc1ccc(/C=C/c2ccc3ncccc3c2)cc1 | -8% | -8% | -29% | 6.3µM* | -13% | -6%
FC(F)(F)c1ccc2c(c1)C1C=CCC1C(c1ccncc1)N2 (stereo not drawn) | 68% | 12% | ? | ? | 6% | ?
CCCCC(=O)Nc1nc(C)c(-c2csc(Nc3cc(OC)ccc3OC)n2)s1 | -3% | -11% | 16µM*[quencher] | ? | -7% | ?
C=CCC(C)(O)C(=O)OCC (stereo not drawn) | -2% | -16% | 3% | -2% | 0% | 5%
Cc1csc(Nc2cccc3ccccc23)n1 | 6% | -1% | -20% | ? | -6% | 0%
CCCCCCCC1=Cc2ccccc2C(C(C(=O)OC)C(=O)OC)N1C(=O)OC (stereo not drawn) | 0%[14.2 µM] | 6%[11.2 µM] | -16%[11.6 µM] | -12%[11.5 µM] | -18%[11.2 µM] | -5%[11.6 µM]
Cc1ccc(N=Nc2c(N)nn3c(N)c(C#N)c(C)nc23)cc1 | 11% | 6% | ? | 1.4µM* | 3% | -10%
COc1ccc(N2CSC3=C(C#N)C(c4cccs4)CC(=O)N3C2)cc1 (stereo not drawn) | 4% | 9% | ? | 13µM* | 3% | 25µM*
O=C1N=c2ccccc2=C1c1sc(NS(=O)(=O)c2ccccc2)nc1O | 15% | 0% | ? | 7.1µM* | -26% | 5%
CCOC(=O)c1c(NC(C)=O)c2c3c(sc2n1Cc1nc(-c2ccccc2Cl)oc1C)CCCC3 | . | -14% | -7% | -7% | 18µM*[quencher] | -5%
